Compound activity deposited in PubChem BioAssay by Broad Institute.
Sampled rows, rich in hits. Any-hit rate of the full collection: about 4%.
Wnt act: Wnt/beta-catenin pathway activators, primary screen, cell-based, plate reader, single point | activation, % at 9.35 µM | 300,000 tested, 1.2% active | Wnt/beta-catenin reporter cell assay, activator | AID 743398, 2014; in the data active means activation above about 30%, passing the limit was not always enough; inconclusive means no clear call, values can overlap the other calls;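 further: 0% = neutral control wells and 100% = positive control wells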
MITF act: activators of MITF-driven TRPM1 promoter reporter, primary screen, cell-based, SK-MEL-5, luciferase, single point. SK-MEL-5 TRPM1-promoter luciferase, 24 h; % of positive control, neutral wells = 0. activation, % at 12.5 µM. 300,000 tested, 0.75% active. AID 588334, 2011;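 active means mean activation of at least 80% with every replicate also reaching 80%; inconclusive means mean reaches 80% but some replicate falls short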;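 further: 0% = neutral control wells and 100% = parthenolide positive control wells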
TRPM1 prom inh: inhibitors of MITF-dependent TRPM1 promoter reporter, primary screen, cell-based, SK-MEL-5, single point, luciferase; 330,000 tested, 0.83% active; AID 488899, 2010; inhibition, % at 12.5 µM; SK-MEL-5 TRPM1 promoter luciferase, 24 h;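 active means mean inhibition across replicates of 60% or more, whatever share of single replicates reaches that level; inconclusive means some that reach 60%, reason not given; inactive means mean inhibition across replicates below 60%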
LMP1 NFkB inh: EBV LMP1-driven NF-kappaB luciferase reporter inhibitors, primary screen, cell-based, luminescence, single point. LMP1-induced NF-kappaB luciferase reporter cells. inhibition, % at 12.5 µM. 350,000 tested, 0.69% active; in the data active means inhibition above about 41%; inconclusive means no clear call, values can overlap the other calls;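 further: 0% = neutral control wells and 100% = reference inhibitor control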
C2C12 statin: suppressors of statin myotoxicity in C2C12 myotubes, primary screen, cell-based, single point, plate reader; C2C12 myotubes + simvastatin, ATP luminescence, 48 h; scaled: DMSO 0, geranylgeraniol control 100; rescue of ATP level, % at 7.49 µM; 330,000 tested, 0.78% active;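 active means mean ATP rescue above about 67%, or every replicate alone reaching that limit, limit read from the data, passing the limit was not always enough; inconclusive means no clear call, values can overlap the other calls; inactive means mean under the limit and some replicate under it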;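 further: myotubes were challenged with 10 µM simvastatin during compound exposure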
esBAF inh: Bmi1 luciferase reporter increase in mESCs, primary screen, esBAF inhibitor project, mouse ES cells, Bmi1 luciferase knock-in, single point | 24 h; 100% = twice the neutral-well signal | reporter increase, % at 12.5 µM | 350,000 tested, 2% active | AID 602393, 2012; in the data active means activation above about 40%; inconclusive means no clear call, values can overlap the other calls;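 further: 0% = median of the plate's neutral control wells and 100% = double that signal; a rise in the Bmi1 reporter signal indicates esBAF inhibition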
* = called active by the depositor; u = inconclusive; x = not tested or not shown.

SMILES	Wnt act	MITF act	TRPM1 prom inh	LMP1 NFkB inh	C2C12 statin	esBAF inh
COc1cc(C)c(Cl)cc1S(=O)(=O)NCCCN1CCOCC1	x	-13.0	17.0	-2.3	-22.6	-1.5
CN(C)c1ccc(N=Nc2cccc(F)c2)cc1	51.8*	48.8	-47.3	-29.3	20.1	-8.0
O=C(CN1C(=O)NC2(CCCC2)C1=O)Nc1nc2ccc(F)cc2s1	8.0	12.5	-14.0	-12.8	-2.7	x
O=C(c1cc(COc2ccc(F)cc2F)on1)N1CC2C[C@@H]3CC1C[C@H](C2)C3	22.5	u	-83.4	-26.7	-5.6	55.2*
CC1(Cc2ccc(Cl)cc2)C(=O)Nc2ccc(-c3cccnc3)cc21 (stereo unspecified)	-1.2	x	x	x	115.9*	-15.8
OC(c1ccc(F)cc1)c1nc(-c2cc3ccccc3o2)cs1 (stereo unspecified)	-1.2	x	x	x	34.7	69.9*
COc1ccc(C(=O)Oc2c(CN3CCOCC3)cc(Cl)c3cccnc23)cc1	x	-6.2	7.6	4.2	-16.2	-8.6
COc1ccc(CC(=O)N2CCNC2=O)cc1	-0.8	1.5	-2.8	1.9	-1.8	4.3
N#CCc1ccc(NC(=O)/C=C/c2ccc([N+](=O)[O-])o2)cc1	x	-98.9	100.0*	29.9	12.3	-51.9
Cc1cc(C)c(CN2CCN(C(=O)Cn3cnc(C(=O)Nc4ccc(C)c(C)c4)n3)CC2)c(C)c1	-1.7	0.3	1.2	4.0	5.5	-1.3
O=C(NCc1cccnc1)c1ccc(S(=O)(=O)N2CCCCC2)cc1	-12.4	-5.6	7.9	-11.7	-4.7	-1.9
COc1ccc(/C=C(\NC(=O)c2cccs2)C(=O)NCc2ccco2)cc1OC	-0.7	x	x	x	x	x
O=C(Nc1cc(Cl)ccc1Cl)c1ccco1	1.0	-9.7	11.8	19.1	5.5	-4.0
CCCC(=O)Nc1nnc([C@H]2C[C@H](O)[C@@H](CO)O2)s1	-2.6	x	x	x	-17.1	-1.0
N/C(=N\OC(=O)COc1ccc2ccccc2c1Br)c1ccccn1	43.7*	u	-84.5	-16.8	11.5	85.1*
CCOC(=O)C1(Cc2cccc(OC)c2)CCCN(C(=O)CSC)C1 (stereo unspecified)	10.4	x	-51.8	-10.8	-3.8	58.6*
CCOC(=O)CSc1nc2cc3c(cc2cc1C#N)OCCO3	8.0	60.7	-59.8	-68.8	x	x
C=CCOc1ccc(/C(O)=C2/C(=O)C(=O)N(CCCn3ccnc3)C2c2cccs2)cc1 (stereo unspecified)	-1.5	64.4	-57.6	-29.4	x	43.6*
CN(c1ccc(OCC(=O)OCC(=O)Nc2ccccc2F)cc1)S(=O)(=O)c1cccs1	-0.9	15.1	-12.4	-6.4	x	x
Cc1cc(=O)oc2cc(NC(=O)c3cccc(S(=O)(=O)N(C)C)c3)ccc12	28.1	139.2*	-136.9	-25.3	-63.7	39.7
CCC(=O)N(C)/C=C1\Sc2ccccc2C1=O	x	-9.4	9.7	76.0*	x	x
COc1ccc(NC(C)=O)cc1S(=O)(=O)Nc1ccccc1C(=O)NCCc1ccccc1	19.1	99.4*	-97.8	-6.7	2.3	54.9*
CC(C)Nc1nnc(SCC(=O)c2c(N)n(Cc3ccccc3)c(=O)n(C)c2=O)s1	x	2.3	-3.5	64.2*	x	x
Cc1cc2c3c(c1)C1(C(=O)N3C(C)(C)CC2C)C(C#N)=C(N)OC2=C1C(=O)CC(C)(C)C2 (stereo unspecified)	x	1.1	-4.4	11.8	6.6	-4.4
COc1ccc(NC(=O)/C(Cl)=C(/Cl)S(=O)(=O)Cc2ccc(C)cc2)cn1	-2.6	-93.8	94.2*	86.7*	-461.9	-16.1
SMILES	Wnt act	MITF act	TRPM1 prom inh	LMP1 NFkB inh	C2C12 statin	esBAF inh
O=C(c1ccc(CNc2c(N3CCOCC3)c(=O)c2=O)cc1)N1CC=C(c2ccccc2)CC1	-1.6	-3.6	6.9	4.4	-18.7	12.3
O=C(Nc1cccc(Cl)c1)N1CCc2ccccc2C1	1.7	x	-70.3	-26.5	9.6	50.1*
COc1ccccc1N1CCN(C(=O)c2cccc(C(=O)N3CCN(c4ccccc4OC)CC3)c2)CC1	2.3	x	7.4	12.0	-12.4	6.0
CCOc1cc(C)c(Cl)cc1S(=O)(=O)N1CCCC1	-2.7	-4.4	1.2	6.7	80.8*	-3.4
CC1CCN(S(=O)(=O)c2ccc(C(=O)Nc3ccccn3)cc2)CC1	19.6	51.7	-49.2	-6.3	x	x
COC(=O)c1ccc(COc2ccccc2/C=C/C(=O)c2ccc(OCC(=O)O)cc2)cc1	0.2	7.7	-2.5	68.6*	x	x
COc1cc(/C=C2/CC/C(=C/c3ccc(O)c(OC)c3)C2=O)ccc1O	2.5	-11.0	13.9	-0.6	x	x
O=C(CNC(=O)c1cccc(F)c1)N/N=C/c1ccc([N+](=O)[O-])s1	-1.1	-71.2	70.9*	-2.9	x	x
Fc1ccccc1CSc1ccc(-c2ccco2)nn1	10.7	95.4*	-93.9	-15.4	x	x
CC(=O)n1cc(N(C(=O)CCl)c2ccccc2)c2ccccc21	0.9	x	65.7*	7.3	x	x
O=C(COc1ccc(Br)cc1Cl)NC(=S)Nc1ccccn1	23.5	76.6	-80.7	-28.3	1.3	49.6*
O=C(CNC(=O)c1ccccc1)NCC(=O)OCC(=O)c1ccccc1Cl	6.5	2.1	0.4	1.3	3.5	-1.9
O=C(NCc1ccccc1)c1ccc(C(=O)NCc2ccccc2)cc1	-25.5	-6.1	3.4	-2.2	x	x
CCc1nnc(NC(=O)c2ccc(S(=O)(=O)N3CCOCC3)cc2)s1	-3.1	-13.3	11.0	78.5*	1.1	-5.4
CC(=O)Nc1c(C(=O)Nc2ccc3c(c2)OCO3)oc2ccccc12	u	79.0	-80.6	-21.5	-0.6	u
O=C(NCc1ccco1)c1cc(-c2ccc(F)cc2)on1	x	72.1	-69.6	3.3	-9.0	-0.3
CC(=O)Nc1cc(F)c2c(c1F)Cc1cc(F)ccc1-2	-0.2	49.9	-44.2	-25.3	-4.9	103.5*
COc1cc(NC(=O)c2ccc(F)cc2)ccc1NC(=O)c1cc2ccccc2o1	0.8	x	7.4	-3.3	-0.1	6.2
COc1ccc(C(=O)CN2C(=O)COc3ccccc32)cc1	-1.7	7.0	-6.9	-6.0	x	x
COc1cccc(C(=O)Nc2cccc(OC(C)=O)c2)c1	19.8	50.1	-45.6	5.3	-3.7	23.1
Cc1ccc(Nc2nc(N)nc(CSC(=S)N3CCOCC3)n2)c(C)c1	12.8	56.8	-56.6	-11.1	x	x
CCc1nnc(NS(=O)(=O)c2ccc(N)cc2)s1	79.0*	10.1	-5.8	-5.0	-12.6	-6.5
Cc1ccc(C(=O)Nc2sc3c(c2C(=O)O)CCC(C)C3)o1 (stereo unspecified)	10.9	37.1	-35.8	23.3	5.2	48.6*
Cc1cc(=O)[nH]c2c1c(C)nn2C1CCCCC1	-1.5	-8.4	8.5	-7.1	-11.3	-7.8
N=c1n(Cc2ccc(Cl)cc2)c2ccccc2n1CC(O)COc1ccccc1 (stereo unspecified)	-1.0	-93.8	94.0*	-51.2	-47.9	-32.0
